Tests used:
Conditions in all cases: Compound Concentration (nM):1000
[1] = system: STK33
[2] = system: STK35
[3] = system: STK36
[4] = system: STK39
[5] = system: SYK
[6] = system: SgK110
[7] = system: T1, TAK1
T1 construct: gene MAP3K7

[8] = system: TAOK1
[9] = system: TAOK2
[10] = system: TAOK3
[11] = system: TBK1
[12] = system: TEC
[13] = system: TESK1
[14] = system: TGFBR1
[15] = system: TGFBR2
[16] = system: TIE1
[17] = system: T2, TIE2
T2 construct: gene TEK

[18] = system: TLK1
[19] = system: TLK2
[20] = system: TNIK
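Note: KINOMEscan scanMAX binding as percent activity remaining versus control; lower means stronger binding.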

Structure (SMILES)	Percent Control [1] [%]	Percent Control [2] [%]	Percent Control [3] [%]	Percent Control [4] [%]	Percent Control [5] [%]	Percent Control [6] [%]	Percent Control [7] [%]	Percent Control [8] [%]	Percent Control [9] [%]	Percent Control [10] [%]	Percent Control [11] [%]	Percent Control [12] [%]	Percent Control [13] [%]	Percent Control [14] [%]	Percent Control [15] [%]	Percent Control [16] [%]	Percent Control [17] [%]	Percent Control [18] [%]	Percent Control [19] [%]	Percent Control [20] [%]
CN(C)CCNC(=O)Nc1ccc(N(C)c2ccnc(Nc3ccc(CS(C)(=O)=O)cc3)n2)cc1.Cl [GW830900A]	85	14	70	78	97	47	48	80	86	89	98	82	100	100	75	72	100	89	100	49
COc1cc2ncnc(Nc3ccc4c(cnn4Cc4ccccc4)c3)c2cc1OC.Cl [GW282449A]	98	100	100	100	77	100	100	100	100	100	100	83	100	100	100	100	100	100	100	100
Nc1ncnc2occ(-c3ccc(NC(=O)Nc4cc(C(F)(F)F)ccc4F)cc3)c12 [GW770249X]	11	95	100	100	38	100	3.2	75	67	74	100	100	100	100	100	2.6	3.8	100	100	59
CCn1c(-c2nonc2N)nc2c(C#CC(C)(C)O)nc(OCCNC)cc21.Cl [GSK949675]	100	100	100	98	100	100	85	72	92	90	95	100	100	100	100	100	96	100	100	100
NS(=O)(=O)c1ccc(N/N=C2\C(=O)Nc3ccc(C(=O)NCCc4c[nH]cn4)cc32)cc1 [GW300660X]	67	100	100	100	100	100	18	75	93	86	72	100	100	100	100	100	100	100	100	100
Cl.O=C(Nc1ccc(Oc2ccc3[nH]c(NC(=O)c4ccco4)nc3c2)cc1)Nc1cc(C(F)(F)F)ccc1F [GW683134A]	9.8	81	100	100	100	100	9.1	100	97	100	100	100	71	91	89	1.1	1.9	100	77	100
CCS(=O)(=O)c1ccc(OC)c(Nc2ncc(-c3cccc(OC)c3)o2)c1 [GW580509X]	100	100	100	100	96	100	81	100	100	100	100	100	100	81	46	49	100	100	99	75
CN(C)c1cc2c(Nc3ccc4c(cnn4Cc4ccccc4)c3)ncnc2cn1 [GW282974X]	84	100	100	95	100	100	93	92	86	100	55	84	87	100	100	100	100	78	80	100
Cl.c1ccc(Cc2nc3ccc(Nc4ncnc5ccccc45)cc3[nH]2)cc1 [GR269666A]	97	100	100	100	100	100	100	100	100	100	100	100	100	100	100	100	100	100	100	100
C[C@@H](Oc1cc(-n2cnc3ccc(OC4CCN(C)CC4)cc32)sc1C(N)=O)c1ccccc1Cl [GSK579289A]	100	82	76	83	100	100	38	75	96	79	67	99	72	100	100	52	69	81	77	75
C/C(Nc1ccc(S(N)(=O)=O)cc1)=C1/C(=O)Nc2ccccc21 [GW335962X]	92	95	98	64	94	100	70	81	92	94	75	100	100	88	100	100	100	94	65	18
CN1CCN(C(=O)c2ccc(NC(=O)Nc3ccc(N(C)c4ccnc(Nc5ccc(CS(C)(=O)=O)cc5)n4)cc3)cc2)CC1.Cl [GW830263A]	92	71	37	79	34	89	25	71	76	83	55	100	100	88	26	8.3	41	86	100	23
COc1cccc(-c2c[nH]c3c(N/N=C/c4ccncc4)ncnc23)c1 [GW814408X]	84	100	11	100	72	87	100	11	51	32	71	90	97	55	100	96	100	84	100	51
Cl.O=C(O[C@H]1CN[C@H](C#Cc2cc3ncnc(Nc4ccc5c(cnn5Cc5ccccc5)c4)c3s2)C1)N1CCOCC1 [GSK200398A]	90	99	100	83	91	100	100	91	97	100	100	100	96	97	100	100	100	80	72	96
COc1ccc2c(-c3ccnc(Nc4cccc(OC(F)(F)F)c4)n3)cnn2n1 [GW810372X]	90	100	100	86	83	100	95	73	98	100	80	100	70	100	52	100	100	100	84	100
Cl.O=S1CCN(Cc2ccc(-c3ccc4ncnc(Nc5ccc(OCc6ccccc6)c(F)c5)c4c3)o2)CC1 [GW576924A]	84	100	100	100	100	100	100	100	100	100	100	100	100	100	100	100	100	100	100	100
NS(=O)(=O)c1ccc(N/N=C2\C(=O)Nc3ccc(Cl)cc32)cc1 [GW280670X]	95	100	100	100	98	100	81	95	100	100	100	100	100	100	100	100	100	100	100	47
COc1cc(C)c(N(C)C(=O)CN(C)C)cc1Nc1nc(Nc2cccc(F)c2C(N)=O)c2cc[nH]c2n1 [GSK2219385]	91	98	100	81	100	100	93	100	100	100	69	100	92	100	100	82	100	85	100	98
CC1=C(C(=O)Nc2ccc3[nH]ncc3c2)C(c2ccc(Cl)c(Cl)c2)CC(=O)N1 (stereo not shown) [GSK299115A]	82	84	100	81	99	100	82	68	77	81	92	92	100	100	100	90	100	84	90	100
COc1ccc2[nH]c3c4[nH]c5ccc(OC)cc5c4c4c(c3c2c1)C(=O)NC4=O [GW296115X]	33	80	70	100	73	100	20	100	96	96	59	88	90	100	100	100	100	100	95	3

From article PMC7826789 (International Journal of Molecular Sciences, 2021)
